Measured values taken from PubChem BioAssay AID1347426 (Functional Genomics Laboratory (NCATS/FGL), 2020).
The campaign covered roughly 31,000 sequences. About 1,400 (4.5%) were called active. Shown is part of a subset that was picked to be rich in actives. Unmarked numbers belong to inactive results.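 Rule for the calls: active = median seed-adjusted z-score above 1 or below -1; inactive = the rest.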

assay: Novel Modifiers of Survival Motor Neuron (SMN) Protein: Gene Identification via Genome-wide siRNA Screen; settings: HEK293T SMN2-luciferase reporter, siRNA knockdown, 72 h; actives lie on both sides;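 note: luminescence tracks full-length SMN protein made from the SMN2 reporter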
Method in brief: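 Luciferase signal, proportional to full-length SMN made from an SMN2 cDNA reporter in stable HEK293T cells, was read 72 h after siRNA reverse transfection. Values were expressed as MAD scores after non-targeting-control normalization and log10 conversion; seed analysis flagged off-targets.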

Sequence	median seed-adjusted z-score
UGUUCAGCAUAGUUGUUUUTT against SLC12A9	-0.0853
CACCCACACCGGAUUGAAATT against BAG5	-0.0153
GAUUUGGUUUCGUAACUUUTT against A2BP1	1.17 (active)
GCAGCUAUUUGUCUCCGAATT against USP43	0
CGUCCAUGUUUAUCUACAATT against ENTPD2	0.0319
CGCCGACUCUAUUCAUGCATT against RAB22A	0.321
GGUGUUGAGUUUCUGCAAATT against CHMP1A	0
CACCUGCGAGUGUUCCAAUTT against CSTB	1.08 (active)
CAGUGGAUAUAUCCAGUCATT against RAB20	-0.334
GCACAUAAGGAGGCGAUUATT against WDR33	3.27 (active)
CCUACUAUCAAGAUUCAAATT against HERC3	-0.0884
GGAAGAUCCUCUACCAGAATT against LATS2	-0.245
UGUGGAUCUGCUUACCAAATT against ZFAND2B	0
GAAUUCACCAUUCAAGUAATT against SCYL3	0.665
GGUUAAUAUUGCGAAAGUATT against TXNDC1	0.458
GCAACGGGUUUGGAGUCAATT against KRT75	0.0773
CGUCAUCACCCUCAACUAUTT against NLGN3	-0.0279
GAAUUUGUUCAUUAUCGUATT against UBE3A	0.0949
CCGUAAAGCUGCAUUAGAATT against CUGBP1	0.086
CCUCGACCUGGUCACUUUATT against TRMU	0.0312
GUGCUAACUCAAUUCCAUATT against SSBP3	0.00592
GAUUAACCAAGGUUGAGAATT against CNGA1	-1.08 (active)

Sequence	median seed-adjusted z-score
CCACCUUCGAUGUUCCCAUTT against HMG20B	0.231
GGGACUAUUCCAAAACCCATT against FLAD1	0.367
GCAUCGGCAUCUUCACGCUTT against FZD5	-0.129
ACAACAUGAAGGUCCUCUATT against THY1	-1.1 (active)
CCAUGAUACUCCACUCCCATT against GUCA2A	0.121
GAACUUAGACCAACUUUAATT against COX5A	-0.348
GCUGCUACUUUGAAGUCCATT against FGG	-0.043
GCACGAAAAUCCCGACAUATT against DDX54	0
GGUGAAUCAUUUGAACUGATT against RCL1	0.0807
GAUCGUCUGCUGAAUACAATT against NASP	0.133
CCUUCAUUAAUGAGUCAUATT against ZNF426	0.2
UCCUUUAACUCGACAGUCATT against DRG2	-0.175
GGUUGAAGCUUACUCCGGATT against DHX9	-0.687
GGUCUUUGAUGCGAAGUUATT against DOCK2	0.151
GGAUAAUACAGAAGCAGAATT against SAP30BP	-0.257
CGAUAUCAAGUGCACCAAATT against CAD	2.37 (active)
GGAGGUACGUGGAAAAGCATT against ORC3L	-0.254
GAAACCAAGUCAUAUGAAATT against CRTAP	0.581
CAACGAUCCCUGUACCAGUTT against GABBR2	-0.038
GGAUAGUUACUGACCGGGATT against NCL	1.33 (active)
CAUCCAUUUGUCUUGCAAATT against GTF2F2	-1.14 (active)
GUCUUAGAAUGAGUAGCAATT against KCNMA1	0

Sequence	median seed-adjusted z-score
CGGACCGGCAGAGAACAAATT against PLA2G10	1.07 (active)
AUCCGAUGGUGGUUACUGATT against MCOLN1	-0.522
GGAUGCCCACUGUAUCAUATT against MYST2	-1.46 (active)
CAGGUACAGCGCAUCGUUATT against EDC4	0
CAUUCGUCGUAACUUUACATT against MIPEP	-0.169
CCGUCUACGUGACCAUUGATT against ABCC1	0
CCACAUGACUUAUUAUGCATT against DCN	0.326
AAACGAUGUUGAUGUCCAATT against ATP6V1E1	-0.312
GCUUUGACCGUGUCCGAAATT against STT3A	0
GAACAUUUCCAAGUCUGUATT against YSK4	-0.181
GCGCAUCUAUGAUGACGAUTT against UBA1	1.34 (active)
AGACCAUCCCUAACGGAUATT against PRELP	-0.0579
CCCAGGAACUGCUAACGAATT against SETMAR	0.191
CACCCUAAUGGAUACAGCUTT against NTSR2	-0.125
GCCAGAAUCCUUUAGCAGUTT against CRTC1	0.00363
GAAGUGUUUGAAUCUCGUATT against AKAP3	0.0138
GGAUGAUGUGCGUAACAGATT against HAO1	0.421
CCAUCAACACUGAAUUGCATT against SEC22B	-0.106
GCUUUGUCACAUAACGUGATT against SLC38A2	-1.04 (active)
GCAAAACACCAGAACGAGATT against TESSP2	0.419
GGCGUACGGUGAGAACAUUTT against ATP1B1	0.971
CAAGGAGUUUUACCCAGUATT against CYP4Z1	-0.139

Sequence	median seed-adjusted z-score
GGACAACAGUCGGUCGAAUTT against ANP32C	-0.421
GAAGGAUGGGUGGACGUAATT against NALCN	-0.266
GCUCCAAUGUCUACAGAAATT against MRGPRE	-0.65
CAUUAAAGGUUUACCCAAUTT against IDH1	0.421
GUCACUAGCUUAUCUUGAATT against VEGFA	0.495
CUACCGGAUUGAGAUGGAATT against MEGF6	0
GGUUAAAAGUCGGUCCCAATT against SGCG	0.886
CAAGGUCAAGUGCGAGAAATT against MAFB	0.674
GCAUGAUCUAGAUCGAGUATT against UQCRFS1	-1.28 (active)
GGUAAUCUUUAUGAAGAGATT against GCM1	0.0197
UCUACAAGCUGGACCCUGATT against MYO1G	-0.907
GAAUAUAACCUGCCGCUUUTT against CD44	0
GGAUCUUCAAAGUCACGAATT against CACNA1B	0.0963
CUGGAAGUGUUAUUCCUAATT against FOXD4L1	0.271
GCACUGAUGUAAAUUACUUTT against RAB6C	-1.08 (active)
CAAUAGAUCAAGUUAUACATT against KPNA5	-0.174
CGACGAUUCGUGCUUAAUATT against MYO5C	0
GGAUUAGUGAUUAUAUGGATT against NPAS3	-0.0316
GCAUCACCAUCCUUCCGCATT against BACE1	-0.537
CUCUCUAUAUUGAAACCAATT against CHN1	2.1e-05
GGCUUAUUGGAGCUCUUAATT against CSE1L	0.425
GGAUCAAGCUCACAAGGGATT against WDR36	0.00836

Sequence	median seed-adjusted z-score
CCAUCCUGAUAAGAACCCATT against DNAJA1	-0.00548
GUACAUAGAUUCUAGGCAATT against FOXJ3	-0.155
GGACAAAGCAUUGACAAUUTT against KCNJ13	0.327
AUGUGCACCUGACUACUCATT against KRT35	-0.1
GCAAGAUCUUAUCCACAGATT against CIP29	-1.18 (active)
CCACGUCUCUGGAGAGUUUTT against ALAD	0.0952
GGACACCACAGUACCUAAATT against IL22RA1	-1.14 (active)
GCUUGAAGAGUUUGGCUGGTT against DUSP15	0
CUCUAAUGUUAAUCCGAGATT against MED14	-3.22 (active)
GCAAAGCUAUUGCAUUGAATT against HSDL2	-0.0717
CUACGGCUACGUCUACAUCTT against GPR25	0.377
CAAGAUAUAUAUACGCCUATT against NPY1R	0.76
GGCUCUUCAAGGCUAUGAATT against ANXA6	-1.01 (active)
CAAGAUCAAGAGUUCCUGATT against CYP2B6	0.454
GGUUAUAUACCACCUUAUATT against QRSL1	-0.539
UGCUCUCAGUGGAAGAGGATT against TNFRSF8	0.739
GGUCAACUCUCUACUGAUATT against ARHGAP29	-0.0483
UCAUCGGCGUGAUCGUGUATT against CACNG8	0.214
GAAGAAACUUGUGAACGAATT against MX1	-1.49 (active)
CAGUAGCAGUGGAAUGGGATT against RBMX	0.0941
